From PubChem BioAssay AID1347415 (National Center for Advancing Translational Sciences (NCATS), 2020) come the findings set out here.

Inconclusive results are not listed. A number with no mark means an inactive call. Active and inactive are the calls of the source. The call rests on the fitted dose curve; in most records, active means well fitted inhibition curve with a large enough effect; inconclusive means small, poorly fitted or top-dose-only effect; inactive means no such curve, though single readings can be large or run the other way.

This experiment can be described thus: qHTS to identify inhibitors of the type 1 interferon - major histocompatibility complex class I in skeletal muscle: tertiary screen by RT-qPCR. As to conditions: C25cl48 human myoblasts, IFN-beta, HLA-B RT-qPCR, 24 h; series mostly up to 49.8 µM; activity change, negative = inhibition: at the top concentration. The source says: Assay Submitter (PI): Travis B. Kinder Ph.D. & James Inglese Ph.D. Assay Development and Screening Technology Laboratory (ADST) National Center for Advancing Translational Sciences (NCATS), Rockville, MD National Institute of Health (NIH), Bethesda, Maryland Idiopathic inflammatory myopathies, collectively referred to as myositis, are a group of rare autoimmune diseases characterized by skeletal muscle inflammation, weakness, and usually accompanied by systemic pathologies of the skin, lungs, or vasculature. Current immunosuppressive therapies and glucocorticoids are often not curative and are accompanied by harsh side effects, especially in children with juvenile myositis. We initiated a drug repurposing and development program to identify more targeted, less toxic therapeutics to treat myositis. Although its cause is not known, muscle from a subset of patients have an abundance of the inflammatory type 1 interferon (IFN) and a down-stream product major histocompatibility complex class I (MHC class I), which are both thought to contribute to damage and weakness. We conducted quantitative high throughput screening (qHTS) on 6,576 compounds (4,679 unique) through a series of cell-based assays to identify those that inhibit the IFN-stimulated expression of MHC class I in muscle precursor cells (myoblasts). The compound identification and evaluation strategy utilized a primary screen with reporter-tagged MHC class I in genome-engineered myoblasts, ATP content counter screen for viability, HLA-ABC immunofluorescence secondary screen, and HLA-B RT-qPCR tertiary screen. To determine if active compounds identified by qHTS in HLA-B HiBit reporter cells, and confirmed by HLA-ABC immunofluorescence, can inhibit the transcription of HLA-B mRNA, compounds were assayed by RT-qPCR. Briefly, 62 compounds identified from primary, counter, and secondary screening as inhibitory with minimal cytotoxicity were dispensed into 384-well plates using acoustic dispensing in a 6-point, 1:7 titration with a high final concentration of 10 uM. Normal immortalized human myoblasts C25cl48 were added to the plate with 4.0 ng/ml human IFN-beta for 24 hours, and cells were harvested and assayed by the Cells-to-Ct kit with TaqMan assays (Thermo Fisher).
PROTOCOL TABLE (as described by Inglese et al., 2007) SEQUENCE No. (e.g., 1, 2, 3, etc.); […] (e.g., Cells, Incubation, Reagent, etc.); VALUE; DESCRIPTION 0; Compounds; 150 nl; Follow-up compounds dispensed at 150 nl/well with Labcyte Echo 655 acoustic dispenser into one Corning white/clear bottom, high base TC 384-well plates (3765) 1a; Cells; 30 uL; Using a p200 manual pipette, seed 780 cells/well into 1 plate in 30 ul/well of iHSKM growth medium without dexamethasone into columns wells A1-A6. […]
(qHTS replaces the single test concentration by a dilution series.)
For `OCCCNc1cc(-c2ccnc(Nc3cccc(Cl)c3)n2)ccn1`, the Potency was 116 nM (active).
The same measure, in the same setting: then `COc1cccc2c1C(=O)c1c(O)c3c(c(O)c1C2=O)C[C@@](O)(/C(CO)=N/NC(=O)CCCCCN1C(=O)C=CC1=O)C[C@@H]3O[C@H]1C[C@H](N)[C@H](O)[C@H](C)O1`, with 4630 nM (active).
As for `C=CCNC1=C2C[C@@H](C)C[C@H](OC)[C@H](O)[C@@H](C)/C=C(\C)[C@H](OC(N)=O)[C@@H](OC)/C=C\C=C(/C)C(=O)NC(=CC1=O)C2=O`, the “activity change, negative = inhibition” value was -32.6%.
For `CC(=O)c1cnc2ccc(-c3cc(Cl)c(O)c(Cl)c3)nc2c1NC1CCC(CN(C)C)CC1` (configuration not stated), the Potency was 116 nM (active).
As for `CN1CCN(Cc2ccc(NC(=O)Nc3ccc(Oc4cc(NC(=O)C5CC5)ncn4)cc3)cc2C(F)(F)F)CC1`, the Potency was 146 nM (active).
With `C[C@@]12O[C@@H](C[C@]1(O)CO)n1c3ccccc3c3c4c(c5c6ccccc6n2c5c31)CNC4=O`, the Potency is 2600 nM (active).
Regarding `C[C@H]1C[C@@H]2[C@H]([C@@H](O)C[C@@]3(C)[C@H]2CC[C@]3(O)C(=O)CO)[C@@]2(C)C=CC(=O)C=C12`, the “activity change, negative = inhibition” value was -18%.
On to `O=C(/C=C/c1ccc(CN(CCO)CCc2c[nH]c3ccccc23)cc1)NO`, for which the Potency is 116 nM (active).
Regarding `NC(=O)c1cnc2[nH]ccc2c1NC1C2CC3C[C@H]1CC(O)(C3)C2` (some centres not stated), the Potency is 1640 nM (active).
With `Cc1cc(O)c(-c2ccc([C@@H](C)CN(C)C)cc2)c2c1[nH]c(=O)c1sccc12`, the Potency is 51.9 nM (active).
Same read-out and setting: in the case of `NC(=O)Nc1sc(-c2ccc(F)cc2)cc1C(N)=O` it was 10400 nM (active); in that of `CC(=O)c1ccc2c(c1)c1cc(C(C)=O)ccc1n2CCNC(C)C`, 1840 nM (active).
For `Cc1ccc(-c2ncn(-c3ccc(Nc4nccc(-c5cccc(N6CCOCC6)c5)n4)cc3)n2)cn1`, the Potency is 1460 nM (active).
With `Cc1cc(Nc2cc(NC(=O)c3c(Cl)cccc3Cl)ccn2)nc(N)n1`, the Potency is 4630 nM (active).
Consider `O=C(Nc1nc2cccc(-c3ccc(CN4CCS(=O)(=O)CC4)cc3)n2n1)C1CC1`, for which the Potency was 18400 nM (active).
`Cc1ncsc1-c1ccc([C@H](C)NC(=O)[C@@H]2C[C@@H](O)CN2C(=O)[C@@H](NC(=O)COCCCOCCNC(=O)C[C@@H]2N=C(c3ccc(Cl)cc3)c3c(sc(C)c3C)-n3c(C)nnc32)C(C)(C)C)cc1`: the “activity change, negative = inhibition” value was -104%.
In the case of `CCS(=O)(=O)N1CCN(c2ccc(Nc3ncc(C(N)=O)c(NC4CC4)n3)cc2)CC1`, the Potency was 5830 nM (active).
In the case of `c1cc(Nc2cc(C3CC3)[nH]n2)nc(Nc2ccc3nc[nH]c3c2)n1`, the Potency is 654 nM (active).
`N#CC[C@H](C1CCCC1)n1cc(-c2ncnc3[nH]ccc23)cn1`: the Potency is 1640 nM (active).
`CC1=C(CO)C(=O)O[C@@H]([C@@H](C)[C@H]2CC[C@H]3[C@@H]4C[C@H]5O[C@]56[C@@H](O)C=CC(=O)[C@]6(C)[C@H]4CC[C@]23C)C1`: the Potency is 1300 nM (active).
In the case of `Cc1nc(Nc2n[nH]c3c2CN(C(=O)N[C@H](CN(C)C)c2ccccc2)C3(C)C)c2sccc2n1`, the Potency is 1840 nM (active).
In the case of `CN1CCN(c2cccc(Nc3nc4c(-c5ccc(S(C)(=O)=O)cc5)cccn4n3)c2)CC1`, the Potency was 8230 nM (active).
Turning to `N#CCC1(n2cc(-c3ncnc4[nH]ccc34)cn2)CN(C2CCN(C(=O)c3ccnc(C(F)(F)F)c3F)CC2)C1`, the Potency is 3680 nM (active).
Regarding `COc1cccc2c1C(=O)c1c(O)c3c(c(O)c1C2=O)C[C@@](O)(C(=O)CO)C[C@@H]3O[C@H]1C[C@H](N)[C@H](O)[C@H](C)O1`, the Potency is 1040 nM (active).
Regarding `C[C@]12C=CC(=O)C=C1CC[C@@H]1[C@@H]2[C@@H](O)C[C@@]2(C)[C@H]1CC[C@]2(O)C(=O)CO`, the “activity change, negative = inhibition” value is -28.8%.
For `COc1ccc(-c2nc(N3CCOCC3)c3sc(CN(C)c4ncc(C(=O)NO)cn4)cc3n2)cn1`, the Potency was 23.2 nM (active).
On to `Cc1[nH]c2ccccc2c1CCNCc1ccc(/C=C/C(=O)NO)cc1`, for which the Potency is 29.2 nM (active).
Turning to `CS[C@H]1SC[C@@H]2C(=O)N(C)[C@H](C(C)C)C(=O)OC[C@H](NC(=O)c3cnc4ccccc4n3)C(=O)N[C@H](C)C(=O)N(C)[C@H]1C(=O)N(C)[C@H](C(C)C)C(=O)OC[C@H](NC(=O)c1cnc3ccccc3n1)C(=O)N[C@H](C)C(=O)N2C`, the “activity change, negative = inhibition” value is -135%.
Take `Cc1ccc(NC(=O)NCc2ccc3c(c2)CN(C2CCC(=O)NC2=O)C3=O)cc1Cl` (configuration not stated): the “activity change, negative = inhibition” value was -1.86%.
With `CCN(CC)Cc1ccc2cc(COC(=O)Nc3ccc(C(=O)NO)cc3)ccc2c1`, the Potency was 4130 nM (active).
On to `CC(=O)OCC(=O)[C@@]12OC(C)(C)O[C@@H]1C[C@H]1[C@@H]3C[C@H](F)C4=CC(=O)C=C[C@]4(C)[C@@]3(F)[C@@H](O)C[C@@]12C`, for which the “activity change, negative = inhibition” value is -29.4%.
With `C=C1C(=O)O[C@@H]2[C@H]3O[C@]3(C)CCC=C(C)CC[C@@H]12`, the Potency is 16400 nM (active).
On the same count and under the same terms, in the case of `OC1CCC(Oc2cccc3cnc(Nc4ccc5nc[nH]c5c4)nc23)CC1` (configuration not stated) it was 654 nM (active).
On to `N#CCNC(=O)c1ccc(-c2ccnc(Nc3ccc(N4CCOCC4)cc3)n2)cc1`, for which the Potency is 23200 nM (active).
Same read-out and setting: then `Cc1ccc([N+](=O)[O-])cc1S(=O)(=O)N(C)/N=C/c1cnc2ccc(Br)cn12`, with 232 nM (active); and `CC(C)C[C@H](NC(=O)[C@H](CCc1ccccc1)NC(=O)CN1CCOCC1)C(=O)N[C@@H](Cc1ccccc1)C(=O)N[C@@H](CC(C)C)C(=O)[C@@]1(C)CO1`, with 1840 nM (active); and `Cc1cc(Nc2nc(N[C@@H](C)c3ncc(F)cn3)ncc2Cl)n[nH]1`, with 4130 nM (active).
